In experiment [1] the test system is P. falciparum NF54-pfs16-GFP early (I-III) stage gametocytes. In words: relative % inhibition of viable gametocyte number; higher = more gametocytocidal. The conditions noted are these: stage: early (I-III) gametocyte, incubation 72 h. In a few lines:
(§1)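 Magnet-isolated NF54 pfs16-GFP gametocytes at early (I/IIa, day 2) or late (day 8) stage were exposed to compound at 5 or 0.5 µM for 72 h at 37°C, 5% CO2, 5% O2, at 10% parasitaemia and 0.1% haematocrit. Elongated GFP objects with MitoTracker Red signal above cut-off were counted as viable by confocal imaging. Relative inhibition was normalised to in-plate vehicle and positive-control wells.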

The test system of experiment [2] is P. falciparum NF54-pfs16-GFP late (IV-V) stage gametocytes. The description is as above. As to conditions: stage: late (IV-V) gametocyte, incubation 72 h. In a few lines: as §1

With `CC1CN(C(=O)c2sc3ccccc3c2Cl)CC(C)O1` (stereo not drawn), the relative % inhibition in experiment [1] (0.5 µM) is -11.1%; in experiment [1] (5 µM) it was 1.13%; in experiment [2] (0.5 µM) it was 6.08%; in experiment [2] (5 µM), -5.12%.

As to `O=C1C2=C(Nc3ccccc3SC2c2ccccc2)c2ccccc21` (stereo not drawn), the relative % inhibition in experiment [1] (0.5 µM) was -7.59%; in experiment [1] (5 µM) it was -12.7%; in experiment [2] (0.5 µM), 61.6%; in experiment [2] (5 µM), 55.8%.

For `COc1cc2c(cc1OC)C1=NNC(=O)C1=NC(C)(C)C2`, the relative % inhibition turned out to be 71.5% in experiment [1] (0.5 µM), 88.6% in experiment [1] (5 µM), 100% in experiment [2] (0.5 µM) and 98.5% in experiment [2] (5 µM).

In the case of `C=C(C)CCC(C)N1CCC(N2CCC(C(=O)NCCc3ccccc3)CC2)CC1` (stereo not drawn), the relative % inhibition in experiment [1] (0.5 µM) was -2.27%; in experiment [1] (5 µM) it was 49.4%; in experiment [2] (0.5 µM), -12.5%; in experiment [2] (5 µM), -42.7%.

With `Cc1ccc(Cn2c(N3CCC(C(=O)NCc4cccs4)CC3)nc3ccccc32)cc1`, the relative % inhibition in experiment [1] (0.5 µM) came out at 10.4%; in experiment [1] (5 µM), 35.6%; in experiment [2] (0.5 µM), 5.62%; in experiment [2] (5 µM), 23.8%.

Consider `O=C(Nc1ccccc1O)c1ccc(Oc2cccc(C(=O)Nc3ccccc3O)c2)cc1`, for which the relative % inhibition in experiment [1] (0.5 µM) turned out to be 20.5%; in experiment [1] (5 µM) it was 50.6%; in experiment [2] (0.5 µM) it was 14.1%; in experiment [2] (5 µM), 8.35%.

In the case of `COc1ccc(NC(=O)C2c3ccccc3C(=O)N(CC(C)C)C2c2cccs2)cc1` (stereo not drawn), the relative % inhibition is 52.4% in experiment [1] (0.5 µM), 102% in experiment [1] (5 µM), 25.7% in experiment [2] (0.5 µM) and 52.6% in experiment [2] (5 µM).

On to `CCOc1c(Br)cc(C2C(C(=O)OC)=CN(C)C=C2C(=O)OC)cc1OC`, for which the relative % inhibition in experiment [1] (0.5 µM) was 17.4%; in experiment [1] (5 µM) it was 88.4%; in experiment [2] (0.5 µM), -1.2%; in experiment [2] (5 µM) it was 68.1%.

As for `Cc1cccc(Nc2nc(N)c3ccccc3n2)c1`, the relative % inhibition in experiment [1] (0.5 µM) was -18.5%; in experiment [1] (5 µM) it was -18.1%; in experiment [2] (0.5 µM) it was -5.43%; in experiment [2] (5 µM), 5.81%.

Take `Cc1ccc(-c2cc3c(nn2)-c2ccccc2C3=O)cc1`: the relative % inhibition worked out at 2.74% in experiment [1] (0.5 µM), 95% in experiment [1] (5 µM), 102% in experiment [2] (0.5 µM) and 70.6% in experiment [2] (5 µM).

For `Nc1ccc(-c2nc3cc(Cc4ccc5[nH]c(-c6ccc(N)cc6)nc5c4)ccc3[nH]2)cc1`, the relative % inhibition in experiment [1] (0.5 µM) was determined as 14.7%; in experiment [1] (5 µM), 100%; in experiment [2] (0.5 µM), 14.6%; in experiment [2] (5 µM), 85.1%.

Regarding `OC1=C2C(=Nc3ccccc3SC2c2ccc(Br)cc2)c2ccccc21` (stereo not drawn), the relative % inhibition in experiment [1] (0.5 µM) was 3.13%; in experiment [1] (5 µM), 35.9%; in experiment [2] (0.5 µM), 71.4%; in experiment [2] (5 µM) it was 73%.

Regarding `CCOc1ccc(-c2nonc2NC(=O)c2cccc(C)c2)cc1OCC`, the relative % inhibition in experiment [1] (0.5 µM) amounted to 31.4%; in experiment [1] (5 µM) it was 94.4%; in experiment [2] (0.5 µM), 27.6%; in experiment [2] (5 µM), 18.4%.

As for `CCOc1cc2c(cc1OCC)C(c1cc(Cl)c(O)c(OCC)c1)NCC2` (stereo not drawn), the relative % inhibition in experiment [1] (0.5 µM) was found to be 8.41%; in experiment [1] (5 µM), 94.7%; in experiment [2] (0.5 µM), 29.4%; in experiment [2] (5 µM), 18.2%.

Regarding `Oc1ccc(Cl)cc1CNc1nc2ccccc2[nH]1`, the relative % inhibition in experiment [1] (0.5 µM) is 16.5%; in experiment [1] (5 µM), 37.3%; in experiment [2] (0.5 µM), -1.55%; in experiment [2] (5 µM) it was 13.6%.

As for `CCN(CC)CCNc1ccnc2cc(Cl)ccc12`, the relative % inhibition in experiment [1] (0.5 µM) was -1.61%; in experiment [1] (5 µM), 100%; in experiment [2] (0.5 µM), 18.2%; in experiment [2] (5 µM), 14.7%.

On to `Cc1c(C)n(CC(O)CNC2CCCCC2C)c2ccccc12` (stereo not drawn), for which the relative % inhibition in experiment [1] (0.5 µM) was found to be 41.6%; in experiment [1] (5 µM), 98.7%; in experiment [2] (0.5 µM), 34.2%; in experiment [2] (5 µM) it was 54.5%.

Take `CCc1ccc(Nc2cc(C)nc3nc(C)nn23)cc1`: the relative % inhibition in experiment [1] (0.5 µM) is -3.8%; in experiment [1] (5 µM), -31%; in experiment [2] (0.5 µM) it was 4.51%; in experiment [2] (5 µM) it was 16.9%.

For `Cc1ccc(NC(=O)Nc2cccc(Cl)c2)cc1F`, the relative % inhibition was 11% in experiment [1] (0.5 µM), 28.9% in experiment [1] (5 µM), -16% in experiment [2] (0.5 µM) and 21.8% in experiment [2] (5 µM).

Take `Oc1ccc(-c2nc(-c3ccc4oc5ccc(-c6[nH]c(-c7ccc(O)cc7)nc6-c6ccccc6)cc5c4c3)c(-c3ccccc3)[nH]2)cc1`: the relative % inhibition in experiment [1] (0.5 µM) came to 92.1%; in experiment [1] (5 µM), 107%; in experiment [2] (0.5 µM), 3.61%; in experiment [2] (5 µM), 52.7%.

Take `CN(C)c1ccc(C(O)(c2ccc(N(C)C)cc2)c2ccc(N(C)C)cc2)cc1`: the relative % inhibition in experiment [1] (0.5 µM) is 81.4%; in experiment [1] (5 µM), -12.4%; in experiment [2] (0.5 µM), 102%; in experiment [2] (5 µM), 103%.

Take `CC1CCN(Cc2c(O)ccc3cc(-c4nc5ccccc5s4)c(=O)oc23)CC1`: the relative % inhibition in experiment [1] (0.5 µM) was 2.97%; in experiment [1] (5 µM) it was 94.7%; in experiment [2] (0.5 µM), 18.2%; in experiment [2] (5 µM), 18.4%.

In the case of `Nc1nc(Nc2cccc(F)c2)nc2ccccc12`, the relative % inhibition in experiment [1] (0.5 µM) is 5.49%; in experiment [1] (5 µM), -3.66%; in experiment [2] (0.5 µM) it was 15.1%; in experiment [2] (5 µM), 2.78%.

Regarding `Nc1ccc(-c2nc3cc(Oc4ccc(Oc5ccc6[nH]c(-c7ccc(N)cc7)nc6c5)cc4)ccc3[nH]2)cc1`, the relative % inhibition in experiment [1] (0.5 µM) stood at 13.7%; in experiment [1] (5 µM), 98%; in experiment [2] (0.5 µM) it was 13.4%; in experiment [2] (5 µM), 32.9%.

Take `CC(C)(C)c1ccc2c(c1)CN(Cc1ccc(Cl)cc1)CO2`: the relative % inhibition is 9.71% in experiment [1] (0.5 µM), 98.4% in experiment [1] (5 µM), 27.3% in experiment [2] (0.5 µM) and 54.6% in experiment [2] (5 µM).

On to `OC(CNCC1CCCO1)Cn1c2ccc(Cl)cc2c2cc(Cl)ccc21` (stereo not drawn), for which the relative % inhibition came to 16.5% in experiment [1] (0.5 µM), 31.6% in experiment [1] (5 µM), 45.5% in experiment [2] (0.5 µM) and 75.6% in experiment [2] (5 µM).

With `c1ccc2cc3c(Nc4ccc(N5CCOCC5)cc4)ccnc3cc2c1`, the relative % inhibition in experiment [1] (0.5 µM) was -11.9%; in experiment [1] (5 µM), 12.3%; in experiment [2] (0.5 µM), 9.42%; in experiment [2] (5 µM) it was 36.1%.

Take `CSC1=NC(=Nc2c(C)cccc2C)C2(CCC(C(C)(C)C)CC2)N1c1ccc(Cl)cc1` (stereo not drawn): the relative % inhibition in experiment [1] (0.5 µM) was determined as 24.7%; in experiment [1] (5 µM) it was 4.25%; in experiment [2] (0.5 µM), 93.4%; in experiment [2] (5 µM) it was 103%.

In the case of `CCn1c2c(c(=N)c3c1CCC3)CCCC2`, the relative % inhibition is -1.17% in experiment [1] (0.5 µM), 25.3% in experiment [1] (5 µM), 10.1% in experiment [2] (0.5 µM) and -7.91% in experiment [2] (5 µM).

On to `CCc1ccc(Nc2cc(C)c3ccc(O)cc3n2)cc1`, for which the relative % inhibition is 1.9% in experiment [1] (0.5 µM), 99.6% in experiment [1] (5 µM), 16.3% in experiment [2] (0.5 µM) and 56.6% in experiment [2] (5 µM).

In the case of `CCCN(CCC)CC(O)COc1ccccc1C(=O)Nc1ccccc1` (stereo not drawn), the relative % inhibition is 22.5% in experiment [1] (0.5 µM), 101% in experiment [1] (5 µM), 34.9% in experiment [2] (0.5 µM) and 65.1% in experiment [2] (5 µM).

Turning to `COc1ccc(C)c2sc(N(Cc3cccnc3)C(=O)c3ccc(C#N)cc3)nc12`, the relative % inhibition in experiment [1] (0.5 µM) is 11.9%; in experiment [1] (5 µM), 35.9%; in experiment [2] (0.5 µM) it was -23.5%; in experiment [2] (5 µM) it was 7.81%.
